Among the data in PubChem BioAssay AID2013 (Sanford-Burnham Center for Chemical Genomics, 2009) are inhibition values, retold here.

Hit rate of the full screen: of about 290,000 compounds, about 370 (0.13%) were called active.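 Rule for the calls: active = spots per cell inhibited over 60%, with over 100 cells counted and total cytoplasm intensity under 500,000; inconclusive = wells with under 100 cells, flagged as likely toxic; inactive = the rest.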 The list comes from a sample in which actives are over-represented; it also holds similar structures and randomly drawn compounds. Results with a measured potency or affinity are listed apart.

G-protein coupled receptor 55 (Homo sapiens), sequence (Q9Y2T6 whole entry, looked up): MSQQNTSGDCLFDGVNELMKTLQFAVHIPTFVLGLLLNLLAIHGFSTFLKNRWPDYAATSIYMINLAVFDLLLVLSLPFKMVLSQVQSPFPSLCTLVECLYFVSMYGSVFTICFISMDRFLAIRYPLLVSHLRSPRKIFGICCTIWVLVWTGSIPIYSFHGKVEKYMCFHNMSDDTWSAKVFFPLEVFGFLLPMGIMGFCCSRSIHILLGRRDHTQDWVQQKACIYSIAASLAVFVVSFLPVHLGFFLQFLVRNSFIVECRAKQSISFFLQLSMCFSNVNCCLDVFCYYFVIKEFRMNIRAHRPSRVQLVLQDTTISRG

This assay addresses G-protein coupled receptor 55 (Homo sapiens) (UniProt Q9Y2T6). Put plainly: inhibition of LPI-stimulated GPR55 beta-arrestin translocation – imaging, U2OS, beta-arrestin-GFP, LPI agonist, primary screen (AID 2013).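 Note: U2OS cells stably carrying GPR55 and arrestin-GFP stimulated by 5 µM LPI near EC80; imaged beta-arrestin-GFP aggregate spots per cell after agonist stimulation; plate controls were LPI-stimulated DMSO wells for no effect and DMSO wells without LPI for full effect.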 The note with it: LPI antagonism, at 10 µM, active compounds read high.
For the compound `CCN1CCCC1CN(Cc1cc2ccc(C)cc2[nH]c1=O)C(=S)Nc1ccc(F)cc1` (stereo not given), the inhibition – broadly, the relative decrease from the control value, in per cent – is 23.5% (inactive). `CC1CCN(CCc2nc3cc(NS(=O)(=O)c4ccccc4)ccc3n2C)CC1`: the inhibition was -11.2% (inactive). Turning to `O=C(c1cc(C2CC2)nc2ccc(Br)cc12)N1N=C(C(F)F)CC1(O)C(F)F` (stereo not given), the inhibition was 9.1% (inactive). As for `CC(C)(C)OC(=O)N1CCC(c2c(C(=O)NC3CC3)cnn2-c2ccc(Cl)cc2)CC1`, the inhibition is 4.1% (inactive).

For `CCSc1ccc(-c2nn(-c3ccccc3)cc2/C=C(/C#N)C(=O)NC)cc1`, the inhibition is 0.7% (inactive).

For the compound `CSc1c(CC(=O)Nc2ccccc2)n(C)c2ccccc12`, the inhibition is -1% (inactive). On to `CCOC(=O)c1c(CSc2nc(C)cc(C)c2C#N)n(C)c2cc(Br)c(OC(C)=O)cc12`, for which the inhibition is 1.8% (inactive).

Turning to `COc1ccc(C2=NN(c3ccccc3)C(=O)/C2=C\c2ccc(O)c(OC)c2)cc1`, the inhibition was -6.3% (inactive). As for `Cc1ccc(/C=C2/N=C(c3ccccc3)NNC2=O)cc1`, the inhibition was -5.1% (inactive).

For `Cc1ccccc1NC(=O)Nc1cc(S(N)(=O)=O)ccc1C`, the inhibition was -2.7% (inactive). With `CCCCNS(=O)(=O)c1cccc(S(=O)(=O)N2CCCC2)c1`, the inhibition is 11.2% (inactive). As to `COc1cc(/C=N/NC(=O)c2cccc3ccccc23)cc(OC)c1O`, the inhibition was 16.9% (inactive). Consider `COCCNC(=O)c1cccc2c1-c1ccccc1C2=O`, for which the inhibition was 4% (inactive). Consider `Cc1ccc(NC(=S)N(CCCN2CCOCC2)Cc2ccccn2)cc1`, for which the inhibition is 9.5% (inactive). Regarding `Cc1ccc(C(C)C)cc1S(=O)(=O)NCc1ccccn1`, the inhibition is 8.4% (inactive). Then `CCCN(CC1CC1)C(=O)COC(=O)c1ccc(CNS(=O)(=O)c2ccc(F)c(Cl)c2)cc1`, with 0.7% (inactive).

Regarding `O=c1c2ccccc2nc(-c2ccccc2)n1CCCN1CCOCC1`, the inhibition was -6.4% (inactive). Take `O=C1NN(c2ccccc2)C(=O)/C1=C\c1ccccc1OCC(=O)N1CCOCC1`: the inhibition is 4.6% (inactive). As for `CN(C)CCCN(C(=O)CCc1ccccc1)c1nc2ccc(Br)cc2s1`, the inhibition was 44.7% (inactive).

Consider `O=S(=O)(c1ccccc1)N1CCCc2ccccc21`, for which the inhibition is 0.9% (inactive). Then `CCn1c(SCc2nc3cc(OC)c(OC)cc3c(=O)[nH]2)nnc1-c1ccncc1`, with -12.8% (inactive); and `CCN1C(=O)N(CC)C(O)(c2ccccc2)C1(O)c1ccccc1` (stereo not given), with 14.2% (inactive). For the compound `CCCCNC(=O)N1c2ccccc2CC1C` (stereo not given), the inhibition was 7.4% (inactive). As to `CCc1nnc(NS(=O)(=O)c2ccc(NC(=O)/C=C/C(=O)O)cc2)s1`, the inhibition is 6.6% (inactive). As to `Cc1c(Br)c([N+](=O)[O-])nn1CC(=O)N1CCN(C23CC4CC(CC(C4)C2)C3)CC1`, the inhibition was 10.9% (inactive). As to `CCN(CC1COc2ccccc2O1)C(=S)NCCCN(C)C` (stereo not given), the inhibition is 5.9% (inactive). As for `CC1CC(Nc2ccccc2)c2ccccc2N1C(=O)c1ccco1` (stereo not given), the inhibition was 6.5% (inactive). `Cc1nnc(SCC2=C(C(=O)O)N3C(=O)C(NC(=O)C(C)n4nc(C(F)(F)F)cc4C)C3SC2)s1` (stereo not given): the inhibition was 0.4% (inactive). Turning to `CCOC(=O)c1c(NC(=O)C2=C(C)NC(=S)NC2c2ccccc2C(F)(F)F)sc(C)c1C` (stereo not given), the inhibition is 5.6% (inactive). Then `O=C(O)Cn1ncn(-c2ccc(OC(F)(F)F)cc2)c1=O`, with 4.9% (inactive); and `Cc1nc2ccccc2c2c1C(=O)N(C(C)C)C2=O`, with -5.2% (inactive). As for `CC(NC(=O)Cn1nc(C(=O)O)c2ccccc2c1=O)C12CC3CC(CC(C3)C1)C2` (stereo not given), the inhibition was -2.7% (inactive). Regarding `Cc1ccc(-c2n[nH]c(=S)c3ccccc23)cc1`, the inhibition is 10.4% (inactive).

`CCOC(=O)c1c(CN(C)C)n(-c2ccc(C)cc2)c2cc(Br)c(O)cc12`: the inhibition is -0.7% (inactive). Turning to `O=C(N/N=C/c1cccn1-c1ccc([N+](=O)[O-])cc1)C(O)c1ccccc1` (stereo not given), the inhibition is 16.8% (inactive). In the case of `COc1ccc(NC(=O)/C(Cl)=C(/Cl)S(=O)(=O)Cc2ccccc2)cn1`, the inhibition was 93.7% (active). `COc1ccc(S(=O)(=O)N(CC(=O)NCc2ccncc2)c2cc(C)cc(C)c2)cc1OC`: the inhibition is 14.3% (inactive). `CC(C)(C)c1ccc(O)c(N=Cc2cc3c(cc2[N+](=O)[O-])OCO3)c1`: the inhibition was -3.2% (inactive). Turning to `CC(C(=O)Nc1cccnc1)n1cc([N+](=O)[O-])cn1` (stereo not given), the inhibition is 9.4% (inactive). Take `COC(=O)C1=C(C)N(Cc2ccccc2)C(=NCCCCO)N[C@H]1c1ccccc1`: the inhibition is -6.4% (inactive).

For `Cc1sc(NC(=O)c2cc(-c3ccc(Cl)cc3)nc3ccccc23)c(C(N)=O)c1C`, the inhibition is 28.7% (inactive). `Cc1ccc(NC(=O)c2cc(S(=O)(=O)N3CCc4ccccc43)cn2C)cc1`: the inhibition was 6.1% (inactive). Consider `Clc1ccccc1OCCn1ccnc1`, for which the inhibition is 1.9% (inactive). For `CC(=O)Nc1ccc(NC(=O)C(Sc2ccccc2)c2ccccc2)cc1` (stereo not given), the inhibition is -1.5% (inactive). In the case of `O=C1C(Cc2ccc(Br)cc2)SC(=Nc2ccccc2)N1c1ccccc1` (stereo not given), the inhibition was 7.8% (inactive). As to `Cc1c(N/C(=N/S(=O)(=O)c2ccc(Cl)cc2)c2ccccc2)c(=O)n(-c2ccccc2)n1C`, the inhibition is -4.8% (inactive). Then `O=C(Nc1ccccc1)c1ccccc1NC(=O)C1CCCCC1`, with -8.2% (inactive); and `CCCCn1c(N)c(-c2nc3ccccc3o2)c2c([N+](=O)[O-])nn(CC)c(=O)c21`, with 4.8% (inactive).

Take `CN(C)c1ccc(C2(c3ccc(N(C)C)cc3)OC(=O)c3cc(N)ccc32)cc1`: the inhibition is 6.1% (inactive).

For the compound `OC(COc1cccc2ccccc12)CN1CCCC1` (stereo not given), the inhibition was -4.7% (inactive). Then `N#C/C(=C/c1ccc(N2CCOCC2)o1)C(=O)Nc1ccccc1`, with 0.6% (inactive); and `Cc1ccc(C(=O)Nc2ccccc2N2CCCC2)cc1`, with -6.2% (inactive); and `Cc1noc(NS(=O)(=O)c2ccc(NC(=O)c3cc(-c4ccccc4Cl)nc4ccccc34)cc2)c1C`, with 14.9% (inactive). With `Cc1ccc(CC(=O)N2CCN(c3ccccn3)CC2)cc1`, the inhibition was 1.5% (inactive).

In the case of `Cc1cc(C)c(C(=O)CN2C(=O)NC3(CCC(C)CC3)C2=O)cc1C` (stereo not given), the inhibition was 0.1% (inactive). In the case of `CCOc1ccc(C2(C)CC(=O)N(C)C2=O)cc1` (stereo not given), the inhibition was 5.8% (inactive). With `Cc1cc(C(=O)NCC23CC4CC(CC(C4)C2)C3)c(C)o1`, the inhibition was 72.6% (active). Then `O=C(NC1CCCN(c2ccc(C(F)(F)F)cn2)C1)c1cc(Cl)ccc1F` (stereo not given), with 9.1% (inactive); and `COc1ccc(OC)c(-n2c(C)cc(/C=C3\C(=N)N4N=C(CC(=O)N5CCOCC5)SC4=NC3=O)c2C)c1`, with 21.8% (inactive); and `CN1CCN(C(=S)SCC(=O)N2CCCc3ccccc32)CC1`, with 23.2% (inactive).

`CN(C)S(=O)(=O)N1CCN(C(=O)c2cccc(Br)c2)CC1`: the inhibition is 1.7% (inactive). With `O=C(Nc1ccccc1Cl)c1cc[n+]([O-])cc1`, the inhibition was 10.9% (inactive). `Cc1cccc(C)c1-n1cccc1/C=C1\SC(=S)N(c2cccc(C(=O)O)c2)C1=O`: the inhibition was 21.8% (inactive). Take `CCOC(=O)C1=NN(N=O)C2(CC(=O)N(c3cc(C)cc(C)c3)C2=O)C1` (stereo not given): the inhibition is 8.8% (inactive). For `COC(=O)c1sc(NC(=O)/C=C/c2ccc(C)cc2)nc1C`, the inhibition was 16.9% (inactive).

Consider `Cc1cc(C)c(C(=O)Nc2ccc(S(=O)(=O)Nc3onc(C)c3C)cc2)c(C)c1`, for which the inhibition is 4.6% (inactive). For the compound `COc1cccc(C(=O)Nc2cc(C(=O)NCc3ccc(C)cc3)ccc2N2CCC3(CC2)CC(c2ccccc2)=NO3)c1`, the inhibition is 10.8% (inactive).

`Cc1ccccc1NC(=O)CCS(=O)(=O)c1cccc2nonc12`: the inhibition is 2.7% (inactive).

For the compound `O=C(CNC(=S)N(Cc1ccc(F)cc1)C1CCCCC1)NCCN1CCOCC1`, the inhibition is 12.3% (inactive). Regarding `CCOC(=O)c1c(-c2ccccc2)oc2ccc(O)cc12`, the inhibition was -6% (inactive). Regarding `O=C(O)c1cc(NC(=O)c2ccc(Cl)c([N+](=O)[O-])c2)cc(C(=O)O)c1`, the inhibition is 6.4% (inactive). As for `CCOC(=O)c1[nH]c2ccc(Cl)cc2c1NC(=O)/C=C/c1ccc2c(c1)OCO2`, the inhibition is -10.3% (inactive). On to `COc1cc(CNCCO)cc(Cl)c1OCc1ccc(Cl)cc1Cl`, for which the inhibition was 83.3% (active). As for `O=C(Nc1ccccc1N1CCOCC1)c1cccc(NS(=O)(=O)c2ccc(F)c(F)c2)c1`, the inhibition is 2.6% (inactive). The same measure for `Oc1ccccc1N=Nc1nc(-c2ccccc2)c(-c2ccccc2)[nH]1`: 15.7% (inactive); for `CCOC(=O)c1cnc2c(c(C)nn2C)c1Oc1cc(Cl)cc(Cl)c1`: -4.2% (inactive). In the case of `Cc1c(C(=O)NCCN2CCCC(O)C2)oc2c(F)cccc12` (stereo not given), the inhibition is 26.6% (inactive). Regarding `O=C(N/C=C/c1ccc(Cl)cc1)NCc1ccc(Cl)cc1`, the inhibition was 9% (inactive). Take `O=C(NCC1CC1)Nc1ccc(Cl)cc1`: the inhibition was 10.7% (inactive).

With `CC(C)c1ccc(CN2C(=O)NC3(CCCCCC3)C2=O)cc1`, the inhibition was 4.2% (inactive). As for `CCCCn1c(N)c(N(CC(C)C)C(=O)C2CCN(C(=O)c3ccc(F)cc3)CC2)c(=O)[nH]c1=O`, the inhibition was -8.6% (inactive). Regarding `Cc1cc(/C=C2\SC(N)=NC2=O)c(C)n1-c1ccccc1`, the inhibition was -9.3% (inactive). The same measure for `COC(=O)C1=C(C)NC(=O)CC1c1cccc(Cl)c1Cl` (stereo not given): 10% (inactive). In the case of `COC(=O)c1cc2c(C)c(C)c3ccccn3c-2c1C(=O)OC`, the inhibition was 12.8% (inactive). `CCOC(=O)c1cc(C#N)c(Oc2ccccc2OC)nc1-c1ccccc1`: the inhibition was 18.2% (inactive).

As for `COCCCNC(=O)CCc1ccccc1`, the inhibition is -1.2% (inactive). In the case of `CCCSc1ncc(Cl)c(C(=O)Nc2ccc(S(=O)(=O)Nc3ncccn3)cc2)n1`, the inhibition was 7.3% (inactive).

In the case of `COc1ccc(C2c3ccc(O)cc3Oc3ncn(Cc4ccco4)c(=N)c32)cc1OC` (stereo not given), the inhibition was 33% (inactive). The same measure for `CC(=O)N1CCc2cc(Br)cc(S(=O)(=O)NCCN3CCCCC3C)c21` (stereo not given): 10.5% (inactive); for `Cc1ccnc2c(N3C(=O)C4C5c6ccccc6C(c6ccccc65)C4C3=O)cccc12` (stereo not given): 13.1% (inactive).

For the compound `Cc1cccn2c(=O)c(/C=C(\C#N)S(=O)(=O)c3ccccc3)c(N3CCN(Cc4ccccc4)CC3)nc12`, the inhibition was 22.8% (inactive). With `CC(C)CCNC(=O)CN(Cc1ccc(F)cc1)C(=O)CCC(=O)Nc1ccccn1`, the inhibition is 4.6% (inactive).

On to `O=C(N/N=C/c1cccc([N+](=O)[O-])c1)c1cc(-c2ccc3c4c(cccc24)CC3)n[nH]1`, for which the inhibition was -4.6% (inactive). Consider `CCOC(=O)c1c(N)sc(C(O)(C(F)(F)F)C(F)(F)F)c1-c1ccc(OC)cc1OC`, for which the inhibition was 22.9% (inactive). Consider `Cn1c(=O)n(C/C=C/c2ccccc2)c(=O)c2c1nc1n2CCCN1Cc1ccccc1`, for which the inhibition is 12.5% (inactive).
